Measurements: PubChem BioAssay (NCI)
This is part of a sample that, as a whole, favours compounds with a hit. Of some 83,000 tested, about 20% had one in any assay.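 Cell lines were cultured in 96-well plates, exposed to a single compound concentration, and assessed for percent growth 48 hours later.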 A number with no mark means an inactive call. Activity calls are given as the source filed them. The calls were made as follows: active = growth percent below 10; inactive = the rest.

Key:
Assay in all cases: NCI-60 one-dose screen, 48 h (100 = growth as untreated, 0 = no growth, -100 = all killed)
Conditions in all cases: 10 µM unless noted
HCT-15 colon = test system: HCT-15 colon
HT29 colon = test system: HT29 colon
SNB-75 CNS = test system: SNB-75 CNS
SNB-19 CNS = test system: SNB-19 CNS
U251 CNS = test system: U251 CNS
PC-3 prostate = test system: PC-3 prostate
SK-MEL-5 melanoma = test system: SK-MEL-5 melanoma
UACC-62 melanoma = test system: UACC-62 melanoma
LOX IMVI melanoma = test system: LOX IMVI melanoma
SK-MEL-28 melanoma = test system: SK-MEL-28 melanoma

`CC(C)[C@@]12C[C@@H](OC(=O)[C@H]3CO3)[C@@](C)(O1)[C@@H]1CC[C@@H](C)[C@H]1[C@@H]2OC(=O)/C=C/c1ccccc1` was tested, and the growth (HCT-15 colon) was 55.5%, the growth (HT29 colon) was 84.3% and the growth (SNB-75 CNS) was 71.4%. It also gave a growth (SNB-19 CNS) of 86.6%, a growth (U251 CNS) of 67.8% and a growth (PC-3 prostate) of 60.7%. The growth (SK-MEL-5 melanoma) was 93.4%, the growth (UACC-62 melanoma) was 70.1% and the growth (LOX IMVI melanoma) was 70.9%. The growth (SK-MEL-28 melanoma) was 106%.

Compound `Oc1ccc(-c2nnc3c4[nH]ccc4ncn23)cc1` has a growth (HCT-15 colon) of 110%, a growth (HT29 colon) of 98.3% and a growth (SNB-75 CNS) of 78.8%. The growth (SNB-19 CNS) was 98.9%, the growth (U251 CNS) was 102% and the growth (PC-3 prostate) was 94.3%. It also gave a growth (SK-MEL-5 melanoma) of 104%, a growth (UACC-62 melanoma) of 95.2% and a growth (LOX IMVI melanoma) of 89.9%. It also gave a growth (SK-MEL-28 melanoma) of 102%.

In the case of `CCCCCCCOc1cccc(/C=C2\N=C3SCCCN3C2=O)c1`, the growth (HCT-15 colon) is reported as 87.5%, the growth (HT29 colon) is reported as 88.9% and the growth (SNB-75 CNS) is reported as 91.2%. The growth (SNB-19 CNS) was 92.8%, the growth (U251 CNS) was 91.1% and the growth (PC-3 prostate) was 85.3%. It also gave a growth (SK-MEL-5 melanoma) of 90.1%, a growth (UACC-62 melanoma) of 79.6% and a growth (LOX IMVI melanoma) of 96.2%. It also gave a growth (SK-MEL-28 melanoma) of 100%.

For `COc1ccc2c(c1)OC1=C(C(=O)OC1)C2c1cc(OC)c2c(c1)OCCO2` (stereo not given), the growth (HCT-15 colon) was 12.8%, the growth (HT29 colon) was 5.47% (active) and the growth (SNB-75 CNS) was 30%. It also gave a growth (SNB-19 CNS) of 38.8%, a growth (U251 CNS) of 20.5% and a growth (PC-3 prostate) of 25.6%. The growth (SK-MEL-5 melanoma) was -17.7% (active), the growth (UACC-62 melanoma) was 36.3% and the growth (LOX IMVI melanoma) was 21.3%. It also gave a growth (SK-MEL-28 melanoma) of 45.4%.

With `CCOC(=O)C1=C(C)NC(=S)NC1c1ccccc1` (stereo not given) the growth (HCT-15 colon) was 104%, the growth (HT29 colon) was 110% and the growth (SNB-75 CNS) was 82.6%. It also gave a growth (SNB-19 CNS) of 104%, a growth (U251 CNS) of 105% and a growth (PC-3 prostate) of 115%. The growth (SK-MEL-5 melanoma) was 103%, the growth (UACC-62 melanoma) was 95.6% and the growth (LOX IMVI melanoma) was 101%. For the same compound, the growth (SK-MEL-28 melanoma) was 112%.

`C=CCN1C(=O)/C(=c2\sc3n(c2=O)C2C(NN=3)N(CC)C(=O)N2CC)c2ccccc21` (stereo not given) was tested, and the growth (HCT-15 colon) was 15.7%, the growth (HT29 colon) was 6.59% (active) and the growth (SNB-75 CNS) was 23.8%. For the same compound, the growth (SNB-19 CNS) was 26.8%, the growth (U251 CNS) was 22.8% and the growth (PC-3 prostate) was 22%. For the same compound, the growth (SK-MEL-5 melanoma) was 18.5%, the growth (UACC-62 melanoma) was 26.1% and the growth (LOX IMVI melanoma) was 28.9%. For the same compound, the growth (SK-MEL-28 melanoma) was 62.4%.

Compound `c1ccc(-c2ccc(-c3ccccc3)[nH]2)cc1` has a growth (HCT-15 colon) of 94.8%, a growth (HT29 colon) of 101% and a growth (SNB-75 CNS) of 87.9%. For the same compound, the growth (SNB-19 CNS) was 104%, the growth (U251 CNS) was 105% and the growth (PC-3 prostate) was 99.8%. For the same compound, the growth (SK-MEL-5 melanoma) was 99%, the growth (UACC-62 melanoma) was 87.2% and the growth (LOX IMVI melanoma) was 103%. The growth (SK-MEL-28 melanoma) was 107%.

Compound `Cc1cccc(N=NC(=S)NNc2cccc(C)c2)c1` has a growth (HCT-15 colon) of 108%, a growth (HT29 colon) of 97.9% and a growth (SNB-75 CNS) of 88.7%. The growth (SNB-19 CNS) was 106%, the growth (U251 CNS) was 114% and the growth (PC-3 prostate) was 102%. The growth (SK-MEL-5 melanoma) was 108%, the growth (UACC-62 melanoma) was 101% and the growth (LOX IMVI melanoma) was 105%. It also gave a growth (SK-MEL-28 melanoma) of 125%.

`Nc1ncnc2c1N=C(c1ccc3c(c1)OCO3)CC(c1ccc(Cl)cc1)N2` (stereo not given) was tested, and the growth (HCT-15 colon) was 63.6%, the growth (HT29 colon) was 69.8% and the growth (SNB-75 CNS) was 48.5%. For the same compound, the growth (SNB-19 CNS) was 67.8%, the growth (U251 CNS) was 74% and the growth (PC-3 prostate) was 62.6%. It also gave a growth (SK-MEL-5 melanoma) of 78%, a growth (UACC-62 melanoma) of 60.3% and a growth (LOX IMVI melanoma) of 76.2%. It also gave a growth (SK-MEL-28 melanoma) of 88.5%.

For `COc1cc(C2CC(c3cccc(Nc4ccnc5cc(Cl)ccc45)c3)=NN2C=O)cc(OC)c1OC` (stereo not given), the growth (HCT-15 colon) was 27.6%, the growth (HT29 colon) was -54.3% (active) and the growth (SNB-75 CNS) was -26.9% (active). It also gave a growth (SNB-19 CNS) of 36.9%, a growth (U251 CNS) of 21.5% and a growth (PC-3 prostate) of 16.7%. The growth (SK-MEL-5 melanoma) was 4.37% (active), the growth (UACC-62 melanoma) was -35% (active) and the growth (LOX IMVI melanoma) was 19.9%. The growth (SK-MEL-28 melanoma) was 7.27% (active).

Compound `NS(=O)(=O)c1ccc(CCn2c(SCC(=O)N/N=C/c3cccnc3)nc3ccccc3c2=O)cc1` has a growth (HCT-15 colon) of 83%, a growth (HT29 colon) of 109% and a growth (SNB-75 CNS) of 90.8%. It also gave a growth (SNB-19 CNS) of 100%, a growth (U251 CNS) of 87.7% and a growth (PC-3 prostate) of 83.8%. For the same compound, the growth (SK-MEL-5 melanoma) was 79.5%, the growth (UACC-62 melanoma) was 84.5% and the growth (LOX IMVI melanoma) was 85%. For the same compound, the growth (SK-MEL-28 melanoma) was 101%.

Work on `CC(C)(c1ccccc1)c1cc(O)c(C(C)(C)c2ccccc2)cc1O` yielded a growth (HCT-15 colon) of 21.3%, a growth (HT29 colon) of 15.8% and a growth (SNB-75 CNS) of 43.5%. It also gave a growth (SNB-19 CNS) of 37.8%, a growth (U251 CNS) of 36.5% and a growth (PC-3 prostate) of 16.9%. The growth (SK-MEL-5 melanoma) was 11.3%, the growth (UACC-62 melanoma) was 20.6% and the growth (LOX IMVI melanoma) was 32.7%. It also gave a growth (SK-MEL-28 melanoma) of 53.2%.

In the case of `COc1cc(-c2nn(C(=O)NCCN3CCN(C)CC3)cc2-c2ccncc2)ccc1Cl`, the growth (HCT-15 colon) is reported as 88.7%, the growth (HT29 colon) is reported as 47% and the growth (SNB-75 CNS) is reported as 42.3%. The growth (SNB-19 CNS) was 77.5%, the growth (U251 CNS) was 80.9% and the growth (PC-3 prostate) was 74.3%. For the same compound, the growth (SK-MEL-5 melanoma) was 62.4%, the growth (UACC-62 melanoma) was 57.6% and the growth (LOX IMVI melanoma) was 85.9%. For the same compound, the growth (SK-MEL-28 melanoma) was 68.1%.

For `O=[N+]([O-])c1ccc(N/N=C\c2ccc(O)cc2O)nc1`, the growth (HCT-15 colon) was 29.8%, the growth (HT29 colon) was 90.2% and the growth (SNB-75 CNS) was 53.6%. For the same compound, the growth (SNB-19 CNS) was 58.6%, the growth (U251 CNS) was 28.4% and the growth (PC-3 prostate) was 49.5%. For the same compound, the growth (SK-MEL-5 melanoma) was 13.7%, the growth (UACC-62 melanoma) was 43.9% and the growth (LOX IMVI melanoma) was 24.7%. It also gave a growth (SK-MEL-28 melanoma) of 64.1%.
